Results from PubChem BioAssay (Tox21).
Records with an inconclusive call do not appear. Activity calls are given as the source filed them. Unless noted, the call rests on the fitted dose curve; in most records, active means well fitted curve in the direction sought with a large enough effect in the repeat runs; inconclusive means weak or mixed curves; inactive means no such curve, though single readings can be large; an effect the other way counts as inactive or inconclusive.

Legend:
[1] = qHTS assay to identify small molecule antagonists of the estrogen receptor alpha (ER-alpha) signaling pathway using the BG1 cell line in the presence of 0.1 nM 17-beta-estradiol - cell viability counter screen (AID 1259241); further: nearly all actives have a fitted effect of over 40% in size
Outline: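 Live-cell protease activity (CellTiter-Fluor fluorescence, 30 min) was read in the same wells after VM7Luc4E2 cells had been exposed to compounds with 0.1 nM 17beta-estradiol for 22 hr at 37C.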

[2] = qHTS assay to identify small molecule antagonists of the androgen receptor (AR) signaling pathway using the MDA cell line in the presence of 0.5 nM R1881 - cell viability counter screen (AID 1259242); further: nearly all actives have a fitted effect of over 45% in size
Outline: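 Human breast carcinoma MDA-kb2 cells, cultured without CO2, receive compounds alongside 0.5 nM (final) R1881 agonist. After 16 hr at 37C, viability is taken as live-cell protease signal.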

[3] = qHTS assay to identify small molecule HDAC inhibitors (AID 1259364);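 further: wild-type HCT-116 cells with endogenous class I/II HDAC activity; top concentration of the series differs between compounds; nearly all actives have a fitted effect of over 45% in size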
Outline: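 After a 2 hr compound incubation (37C, 5% CO2), HCT-116 cells seeded at 1,500/well the day before received HDAC-Glo reagent; signal read as luminescence after 30 min at room temperature.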

[4] = qHTS assay to identify small molecule HDAC inhibitors - cell viability counter screen (AID 1259365); further: series mostly up to about 92 µM; nearly all actives have a fitted effect of over 50% in size
Outline: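 HCT-116 (wild type), 1,500 cells/well, overnight 37C/5% CO2; compound in DMSO 2hr; CellTiter-Glo 30min RT; luminescence read.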

[5] = qHTS assay to identify small molecule agonists of the sonic hedgehog signaling (Shh) pathway - cell viability counter screen (AID 1259366); further: nearly all actives have a fitted effect of over 50% in size; further: potency means the concentration at half of the fitted maximal effect
Outline: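 CellTiter-Fluor fluorescence read-out, 1 hr at 37C, added after 23hr compound exposure. Cells: 3T3 Gli1-Luc, an NIH/3T3 clone with stably integrated Gli1-Luc reporter, plated 4hr before compound.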

[6] = qHTS assay to identify small molecule agonists of the sonic hedgehog signaling (Shh) pathway (AID 1259368; calls by dose curve;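 further: NIH/3T3-derived 3T3Gli1-Luc cells carrying a stable Gli1-driven firefly luciferase reporter; series mostly up to about 92 µM; nearly all actives have a fitted effect of over 15% in size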)
Outline: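 Stable NIH/3T3 Gli1-Luc reporter clone; 24 hr cpd exposure after a 4 hr settling period; luminescence endpoint.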

[7] = qHTS assay to identify small molecule antagonists of the sonic hedgehog signaling (Shh) pathway (AID 1259369; calls by dose curve; further: nearly all actives have a fitted effect of over 45% in size)
Outline: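 Gli1 transcriptional reporter (firefly Luc) in NIH/3T3 background, conditioned-medium activated. 24hr exposure, luminescence endpoint.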

[8] = molecular target: Estrogen receptor beta (Homo sapiens) (UniProt Q92731); test: qHTS assay to identify small molecule agonists of the estrogen receptor beta (ER-beta) signaling pathway (AID 1259377; active means well fitted activation curve with a large enough effect in the signal ratio in the repeat runs, not every such curve was filed as active; the % refers to the signal ratio; further: potency means the concentration at half of the fitted maximal effect)
Outline: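 Beta-lactamase reporter readout: fluorescence of LiveBLAzer B/G FRET substrate after 2 h at room temperature, following 16 h compound treatment of ER-beta-UAS-bla HEK293T cells at 37C in 2% charcoal-stripped FBS medium.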

[9] = qHTS assay to identify small molecule agonists of the androgen receptor (AR) signaling pathway in the presence of an antagonist - cell viability counter screen (AID 1259379);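 further: MDA-kb2 human breast cancer cells carrying an MMTV luciferase reporter; series mostly up to about 92 µM; nearly all actives have a fitted effect of over 25% in size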
Outline: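 Counter screen for cell viability run in parallel with the AR agonist-mode luciferase assay. MDA-kb2 cells were co-treated with nilutamide (3.0uM final) and compounds, then incubated 16 hr at 37C, and CellTiter-Fluor fluorescence was measured.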

[10] = qHTS assay to identify small molecule agonists of the estrogen receptor beta (ER-beta) signaling pathway - cell viability counter screen (AID 1259380); further: nearly all actives have a fitted effect of over 30% in size
Outline: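 In this qHTS counter screen, HEK293T cells carrying an ER-beta/UAS beta-lactamase reporter, grown in 2% charcoal-stripped FBS, received compound for 16 hr; ATP-based CellTiter-Glo luminescence was then read after 30 min at room temperature.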

[11] = qHTS assay to identify small molecule antagonists of the estrogen receptor beta (ER-beta) signaling pathway - cell viability counter screen (AID 1259382); further: series mostly up to about 92 µM; nearly all actives have a fitted effect of over 55% in size
Outline: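 HEK293T ER-beta-UAS-bla, 2% charcoal-stripped FBS; compounds + 1nM E2 16 hr 37C; CellTiter-Glo luminescence, 30 min RT.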

[12] = qHTS assay to identify small molecule agonists or antagonists of the thyroid stimulating hormone receptor (TSHR) signaling pathway - wild type cell line counter screen (AID 1259384; calls by dose curve)
Outline: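 Wild-type Hek293 cells, 800/well, 18 h at 37C, then compound with Ro20-1724 for 30 min RT. cAMP by HTRF (cAMP-d2/anti-cAMP cryptate), 1 h RT, fluorescence read. 15 concentrations, triplicates.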

[13] = molecular target: Thyrotropin receptor (Homo sapiens) (UniProt P16473); test: qHTS assay to identify small molecule antagonists of the thyroid stimulating hormone receptor (TSHR) signaling pathway (AID 1259385; calls by dose curve; further: nearly all actives have a fitted effect of over 20% in size)
Outline: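 TSHR-HEK293 cells (800/well) plated 18 h, then compounds with Ro20-1724 and TSH at 1.5 ng/mL final, 30 min at room temperature. cAMP quantified by HTRF (cAMP-d2/anti-cAMP-cryptate, 1 h); 15 concentrations in triplicate.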

[14] = qHTS assay to identify small molecule phospholipidosis (PLD) inducers (AID 1259344; active means well fitted curve in the direction sought with a large enough effect; an effect the other way counts as inactive or inconclusive)
Outline: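 Image-based: LipidTOX Red pit count/intensity per well and per cell; HepG2, 24 h compound at 37 C, PFA fixation, Hoechst counterstain.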

[15] = molecular target: Estrogen receptor beta (Homo sapiens) (UniProt Q92731); test: qHTS assay to identify small molecule antagonists of the estrogen receptor beta (ER-beta) signaling pathway (AID 1259378; active means well fitted inhibition curve with a large enough effect in the signal ratio in the repeat runs, not every such curve was filed as active; the % refers to the signal ratio)
Outline: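 ER-beta-UAS-bla HEK293T cells in 2% charcoal-stripped FBS medium treated with compound plus 1nM final 17-beta-estradiol for 16 hr at 37C. Beta-lactamase reporter read by FRET substrate fluorescence after 2 hours at room temperature.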
On the % scale 0 is the no-effect control and ±100 the full control effect.

Thyrotropin receptor (Homo sapiens), sequence (P16473 whole entry, looked up): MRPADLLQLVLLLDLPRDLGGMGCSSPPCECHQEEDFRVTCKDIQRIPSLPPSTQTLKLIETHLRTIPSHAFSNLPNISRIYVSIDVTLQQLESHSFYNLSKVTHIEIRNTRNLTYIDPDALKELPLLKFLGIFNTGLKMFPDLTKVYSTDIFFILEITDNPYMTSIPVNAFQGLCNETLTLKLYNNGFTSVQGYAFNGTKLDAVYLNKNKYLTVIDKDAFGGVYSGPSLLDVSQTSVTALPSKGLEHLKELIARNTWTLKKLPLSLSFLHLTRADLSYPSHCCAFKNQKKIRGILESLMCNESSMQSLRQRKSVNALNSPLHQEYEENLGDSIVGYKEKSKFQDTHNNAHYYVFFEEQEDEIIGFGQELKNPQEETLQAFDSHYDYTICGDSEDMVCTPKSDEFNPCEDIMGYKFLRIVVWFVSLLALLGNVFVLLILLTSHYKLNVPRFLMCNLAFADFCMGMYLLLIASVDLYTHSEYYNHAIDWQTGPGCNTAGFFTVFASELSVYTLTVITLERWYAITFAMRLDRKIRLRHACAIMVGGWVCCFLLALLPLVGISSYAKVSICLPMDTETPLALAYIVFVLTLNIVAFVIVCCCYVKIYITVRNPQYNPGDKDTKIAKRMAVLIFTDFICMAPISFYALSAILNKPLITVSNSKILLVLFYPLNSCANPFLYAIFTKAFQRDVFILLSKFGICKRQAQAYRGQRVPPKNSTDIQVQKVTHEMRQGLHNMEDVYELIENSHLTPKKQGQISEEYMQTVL
Estrogen receptor beta (Homo sapiens), sequence (Q92731 whole entry, looked up): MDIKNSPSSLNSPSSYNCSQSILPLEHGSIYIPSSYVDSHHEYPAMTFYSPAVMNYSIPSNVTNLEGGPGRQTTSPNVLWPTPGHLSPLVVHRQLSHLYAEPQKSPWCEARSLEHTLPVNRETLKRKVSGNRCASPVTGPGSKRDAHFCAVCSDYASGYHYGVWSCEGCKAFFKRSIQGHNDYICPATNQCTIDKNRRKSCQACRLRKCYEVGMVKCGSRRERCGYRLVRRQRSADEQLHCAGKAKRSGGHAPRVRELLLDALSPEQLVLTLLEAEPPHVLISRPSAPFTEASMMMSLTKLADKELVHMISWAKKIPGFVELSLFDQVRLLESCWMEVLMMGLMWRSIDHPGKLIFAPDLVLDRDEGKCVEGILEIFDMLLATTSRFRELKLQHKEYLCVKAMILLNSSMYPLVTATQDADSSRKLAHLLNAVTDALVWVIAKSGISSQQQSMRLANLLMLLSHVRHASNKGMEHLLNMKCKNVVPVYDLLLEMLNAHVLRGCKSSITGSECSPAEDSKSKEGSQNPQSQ

COc1cc(N)ccc1C
inactive: Potency [1] | outcome [2] | Potency [3] | outcome [4] | Potency [5] | outcome [6] | Potency [7] | Potency [8] | Potency [9] | Potency [10] | outcome [11] | outcome [12] | outcome [13]

COc1ccc2c(c1OC)C(=O)O[C@@H]2[C@H]1c2c(cc3c(c2OC)OCO3)CCN1C
active: Potency [5] 2.11 µM
inactive: outcome [2] | outcome [14] | Potency [3] | outcome [4] | outcome [6] | Potency [10] | outcome [11] | outcome [12] | outcome [13]

C=Cc1ccccn1
inactive: Potency [1] | outcome [2] | Potency [3] | outcome [4] | Potency [5] | outcome [6] | Potency [7] | Potency [9] | Potency [10] | outcome [11] | outcome [12] | outcome [13]

O=C(c1ccc(O)cc1)c1ccc(O)c(O)c1O
inactive: outcome [2] | outcome [4] | outcome [6] | Potency [10] | outcome [11]
active: Potency [5] 30.8 µM | Potency [8] 15.4 µM

CC(C)=CCOC(=O)c1ccccc1
inactive: Potency [1] | outcome [2] | Potency [3] | outcome [4] | Potency [5] | outcome [6] | Potency [7] | Potency [8] | outcome [15] | Potency [9] | Potency [10] | outcome [11] | outcome [12] | outcome [13]

C[Si](C)=O
inactive: activity change, negative = cytotoxicity [1] -11.4% [at 8.39 µM] | viability change, negative = cytotoxic [2] 2.02% [at 8.39 µM] | activity change, negative = inhibition [3] 1.64% [at 8.39 µM] | activity change, negative = cytotoxicity [4] 2.53% [at 8.39 µM] | viability change, negative = cytotoxic [5] -1.38% [at 8.39 µM] | activity change [6] 0.132% [at 8.39 µM] | activity change, negative = inhibition [7] 4.44% [at 8.39 µM] | activity change, negative = cytotoxicity [9] -1.72% [at 8.39 µM] | activity change, negative = cytotoxicity [10] 5.93% [at 8.39 µM] | cAMP activity change [12] -4.18% [at 8.39 µM] | activity change, negative = inhibition [13] -2.39% [at 8.39 µM]

CC(CN)CC(C)(C)CCN (centres undefined)
inactive: Potency [1] | Potency [3] | outcome [4] | Potency [5] | outcome [6] | Potency [7] | Potency [8] | outcome [15] | Potency [9] | Potency [10] | outcome [11] | outcome [12] | outcome [13]

COCCOCCOCCOCCOCCO
inactive: Potency [1] | outcome [2] | Potency [3] | outcome [4] | Potency [5] | outcome [6] | Potency [7] | Potency [8] | outcome [15] | Potency [9] | Potency [10] | outcome [11] | outcome [12] | outcome [13]
